Source: PubChem BioAssay AID1159580 (chemical genetic matrix, 2015)
The campaign covered roughly 5,500 compounds. About 2,000 (36%) were called active. Roughly 18% stayed inconclusive and do not appear here. The list shows a part of the results. Unmarked numbers belong to inactive results. No stated cut-off is given here; in the data, active means normalized growth mostly below about 0.91 (no sharp cut-off); inconclusive means no clear call, values can overlap the other calls; inactive means mostly above about 0.92.

Experiment: chemical genetic growth profiling, strain panel (AID 1159580);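 further: tested at 20 µM; growth read once vehicle control cultures reached saturation at 30 °C; 1 = growth at the plate median or of vehicle wells; lower values mean less growth of the strain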
Conditions: S. cerevisiae deletion strains, growth OD
[1] = locus YAR019C, strain CDC15, active compounds read low
[2] = locus YBL105C, strain PKC1, active compounds read low
[3] = locus YBR135W, strain CKS1, active compounds read low
[4] = locus YBR136W, strain MEC1, active compounds read low
[5] = locus YBR160W, strain CDC28, active compounds read low
[6] = locus YDL017W, strain CDC7, active compounds read low
[7] = locus YDL028C, strain MPS1, active compounds read low
[8] = locus YDL101C, strain DUN1, active compounds read low
[9] = locus YDL108W, strain KIN28, active compounds read low
[10] = locus YDL132W, strain cdc53, active compounds read low
[11] = locus YDL214C, strain PRR2, active compounds read low
[12] = locus YDR052C, strain DBF4, active compounds read low
[13] = locus YDR054C, strain cdc34, active compounds read low
[14] = locus YDR226W, strain ADK1, active compounds read low
[15] = locus YDR477W, strain SNF1, active compounds read low
[16] = locus YER123W, strain YCK3, active compounds read low
[17] = locus YER133W, strain GLC7, active compounds read low
[18] = locus YFL009W, strain cdc4, active compounds read low
[19] = locus YFL029C, strain CAK1, active compounds read low
[20] = locus YFR003C, strain YPI1, active compounds read low
[21] = locus YFR019W, strain FAB1, active compounds read low
[22] = locus YFR028C, strain CDC14, active compounds read low
[23] = locus YGR040W, strain KSS1, active compounds read low
[24] = locus YGR052W, strain FMP48, active compounds read low
[25] = locus YGR092W, strain DBF2, active compounds read low
[26] = locus YHR030C, strain SLT2, active compounds read low
[27] = locus YHR079C, strain IRE1, active compounds read low
[28] = locus YHR082C, strain KSP1, active compounds read low
[29] = locus YHR205W, strain SCH9, active compounds read low
[30] = locus YIL147C, strain SLN1, active compounds read low
[31] = locus YJL095W, strain BCK1, active compounds read low
[32] = locus YJL128C, strain PBS2, active compounds read low
[33] = locus YJL157C, strain FAR1, active compounds read low
[34] = locus YJR016C, strain ILV3, active compounds read low
[35] = locus YJR066W, strain TOR1 (second series), active compounds read low
[36] = locus YJR066W, strain TOR1, active compounds read low
[37] = locus YKL048C, strain ELM1, active compounds read low
[38] = locus YKL067W, strain YNK1, active compounds read low
[39] = locus YKL101W, strain HSL1, active compounds read low
[40] = locus YKL193C, strain SDS22, active compounds read low
[41] = locus YKL203C, strain TOR2, active compounds read low
[42] = locus YLR113W, strain HOG1, active compounds read low
[43] = locus YLR133W, strain CKI1, active compounds read low
[44] = locus YLR403W, strain SFP1, active compounds read low
[45] = locus YML070W, strain DAK1, active compounds read low
[46] = locus YMR001C, strain CDC5, active compounds read low
[47] = locus YMR205C, strain PFK2 (second series), active compounds read low
[48] = locus YMR277W, strain FCP1, active compounds read low
[49] = locus YNL006W, strain LST8, active compounds read low
[50] = locus YNL020C, strain ARK1, active compounds read low
[51] = locus YNL161W, strain CBK1, active compounds read low
[52] = locus YNL183C, strain NPR1, active compounds read low
[53] = locus YNL207W, strain RIO2, active compounds read low
[54] = locus YNL222W, strain SSU72, active compounds read low
[55] = locus YNL307C, strain MCK1 (second series), active compounds read low
[56] = locus YOL078W, strain AVO1, active compounds read low
[57] = locus YOL136C, strain PFK27, active compounds read low
[58] = locus YOR061W, strain CKA2, active compounds read low
[59] = locus YOR119C, strain RIO1, active compounds read low
[60] = locus YOR231W, strain MKK1, active compounds read low
[61] = locus YOR329C, strain SCD5, active compounds read low
[62] = locus YPL031C, strain PHO85, active compounds read low
[63] = locus YPL153C, strain RAD53, active compounds read low
[64] = locus YPL204W, strain HRR25, active compounds read low
[65] = locus YPL209C, strain IPL1, active compounds read low
[66] = locus YPL256C, strain CLN2, active compounds read low
[67] = locus YPR025C, strain CCL1, active compounds read low
[68] = locus YPR106W, strain ISR1, active compounds read low
[69] = locus YPR111W, strain DBF20, active compounds read low
[70] = strain NNK1, active compounds read low
[71] = strain TSCII, active compounds read low

Work on `O=S(=O)(Nc1cccc2nsnc12)c1cc(Cl)sc1Cl` yielded a normalized growth [1] of 0.948, a normalized growth [2] of 0.961 and a normalized growth [3] of 0.957. For the same compound, the normalized growth [4] was 0.96, the normalized growth [5] was 0.962 and the normalized growth [6] was 0.961. It also gave a normalized growth [7] of 0.961, a normalized growth [8] of 0.962 and a normalized growth [9] of 0.961. For the same compound, the normalized growth [10] was 0.969, the normalized growth [11] was 0.956 and the normalized growth [12] was 0.955. For the same compound, the normalized growth [13] was 0.95, the normalized growth [14] was 0.947 and the normalized growth [15] was 0.983. For the same compound, the normalized growth [16] was 0.944, the normalized growth [17] was 0.938 and the normalized growth [18] was 0.947. It also gave a normalized growth [19] of 0.952, a normalized growth [20] of 0.958 and a normalized growth [21] of 0.938. It also gave a normalized growth [22] of 0.96, a normalized growth [23] of 0.971 and a normalized growth [24] of 1.08. It also gave a normalized growth [25] of 0.87, a normalized growth [26] of 0.871 and a normalized growth [27] of 0.905. It also gave a normalized growth [28] of 0.981, a normalized growth [29] of 0.933 and a normalized growth [30] of 0.953. The normalized growth [31] was 0.904, the normalized growth [32] was 0.953 and the normalized growth [33] was 0.967. It also gave a normalized growth [34] of 0.951, a normalized growth [35] of 0.95 and a normalized growth [36] of 0.953. The normalized growth [37] was 0.916, the normalized growth [38] was 0.954 and the normalized growth [39] was 0.955. For the same compound, the normalized growth [40] was 0.961, the normalized growth [41] was 1.02 and the normalized growth [42] was 0.887. For the same compound, the normalized growth [43] was 0.96, the normalized growth [44] was 0.942 and the normalized growth [45] was 0.947. It also gave a normalized growth [46] of 0.959, a normalized growth [47] of 0.962 and a normalized growth [48] of 0.96. The normalized growth [49] was 0.959, the normalized growth [50] was 0.953 and the normalized growth [51] was 0.962. It also gave a normalized growth [52] of 0.979, a normalized growth [53] of 0.957 and a normalized growth [54] of 0.958. It also gave a normalized growth [55] of 0.933, a normalized growth [56] of 0.957 and a normalized growth [57] of 0.94. It also gave a normalized growth [58] of 0.943, a normalized growth [59] of 1.09 and a normalized growth [60] of 0.954. For the same compound, the normalized growth [61] was 0.961, the normalized growth [62] was 0.982 and the normalized growth [63] was 0.994. The normalized growth [64] was 0.999, the normalized growth [65] was 0.96 and the normalized growth [66] was 0.884. It also gave a normalized growth [67] of 0.956, a normalized growth [68] of 0.964 and a normalized growth [69] of 0.947. For the same compound, the normalized growth [70] was 0.969 and the normalized growth [71] was 0.953.

Work on `O=S(=O)(Nc1cccc(CCc2ccccn2)c1)c1cc(Cl)c(Cl)cc1Cl` yielded a normalized growth [1] of 0.982, a normalized growth [2] of 0.977 and a normalized growth [3] of 0.985. For the same compound, the normalized growth [4] was 0.983, the normalized growth [5] was 0.966 and the normalized growth [6] was 0.981. For the same compound, the normalized growth [7] was 0.987, the normalized growth [8] was 0.973 and the normalized growth [9] was 0.983. For the same compound, the normalized growth [10] was 0.976, the normalized growth [11] was 0.967 and the normalized growth [12] was 0.977. For the same compound, the normalized growth [13] was 0.979, the normalized growth [14] was 0.986 and the normalized growth [15] was 0.988. For the same compound, the normalized growth [16] was 0.995, the normalized growth [17] was 1 and the normalized growth [18] was 0.989. The normalized growth [19] was 0.976, the normalized growth [20] was 0.981 and the normalized growth [21] was 0.987. For the same compound, the normalized growth [22] was 0.973, the normalized growth [23] was 0.98 and the normalized growth [24] was 1.08. The normalized growth [25] was 1, the normalized growth [26] was 1.15 and the normalized growth [27] was 1.01. The normalized growth [28] was 1.08, the normalized growth [29] was 0.963 and the normalized growth [30] was 0.985. For the same compound, the normalized growth [31] was 1.02, the normalized growth [32] was 0.942 and the normalized growth [33] was 0.98. It also gave a normalized growth [34] of 0.981, a normalized growth [35] of 0.963 and a normalized growth [36] of 1.08. For the same compound, the normalized growth [37] was 0.97, the normalized growth [38] was 0.979 and the normalized growth [39] was 0.959. For the same compound, the normalized growth [40] was 0.984, the normalized growth [41] was 1.05 and the normalized growth [42] was 0.883. For the same compound, the normalized growth [43] was 0.965, the normalized growth [44] was 0.983 and the normalized growth [45] was 0.95. It also gave a normalized growth [46] of 0.987, a normalized growth [47] of 0.971 and a normalized growth [48] of 0.991. It also gave a normalized growth [49] of 0.992, a normalized growth [50] of 0.969 and a normalized growth [51] of 0.978. It also gave a normalized growth [52] of 1.04, a normalized growth [53] of 0.985 and a normalized growth [54] of 0.976. It also gave a normalized growth [55] of 0.961, a normalized growth [56] of 0.974 and a normalized growth [57] of 0.952. It also gave a normalized growth [58] of 0.978, a normalized growth [59] of 1.06 and a normalized growth [60] of 0.951. The normalized growth [61] was 0.983, the normalized growth [62] was 0.992 and the normalized growth [63] was 0.965. For the same compound, the normalized growth [64] was 0.991, the normalized growth [65] was 0.976 and the normalized growth [66] was 0.945. It also gave a normalized growth [67] of 0.984, a normalized growth [68] of 0.965 and a normalized growth [69] of 0.955. The normalized growth [70] was 0.992 and the normalized growth [71] was 0.978.

With `O=S(=O)(Nc1cccc2cccnc12)c1cc(Cl)c(Cl)cc1Cl` the normalized growth (locus YAL013W, strain DEP1, active compounds read low) was 0.773 (active), the normalized growth (locus YBR229C, strain ROT2, active compounds read low) was 0.672 (active) and the normalized growth (locus YCL061C, strain MRC1, active compounds read low) was 0.804 (active). The normalized growth [8] was 1.02, the normalized growth (locus YDR150W, strain NUM1, active compounds read low) was 1.04 and the normalized growth (locus YEL061C, strain CIN8, active compounds read low) was 0.644 (active). The normalized growth (locus YGR078C, strain PAC10, active compounds read low) was 0.855 (active), the normalized growth [26] was 0.635 (active) and the normalized growth (locus YHR087W, strain rtc3, active compounds read low) was 0.517 (active). For the same compound, the normalized growth (locus YJR043C, strain POL32, active compounds read low) was 0.947, the normalized growth (locus YJR075W, strain HOC1, active compounds read low) was 0.819 (active) and the normalized growth (locus YKL190W, strain CNB1, active compounds read low) was 0.652 (active). The normalized growth (locus YLR039C, strain RIC1, active compounds read low) was 0.627 (active), the normalized growth (locus YLR058C, strain SHM2 (second series), active compounds read low) was 0.951 and the normalized growth (locus YLR085C, strain ARP6, active compounds read low) was 0.583 (active). For the same compound, the normalized growth (locus YLR262C, strain YPT6, active compounds read low) was 0.716 (active), the normalized growth (locus YML094W, strain GIM5, active compounds read low) was 0.761 (active) and the normalized growth (locus YMR219W, strain ESC1, active compounds read low) was 0.863 (active). The normalized growth (locus YMR263W, strain SAP30, active compounds read low) was 0.853 (active), the normalized growth (locus YNL153C, strain GIM3, active compounds read low) was 0.845 (active) and the normalized growth (locus YNL298W, strain CLA4 (second series), active compounds read low) was 0.724 (active). For the same compound, the normalized growth (locus YNL322C, strain KRE1, active compounds read low) was 0.967, the normalized growth (locus YNR030W, strain Alg12, active compounds read low) was 0.773 (active) and the normalized growth (locus YOL006C, strain TOP1, active compounds read low) was 0.169 (active). The normalized growth (locus YPL055C, strain LGE1, active compounds read low) was 0.635 (active), the normalized growth (locus YPL241C, strain CIN2, active compounds read low) was 0.635 (active) and the normalized growth (locus YPR135W, strain CTF4, active compounds read low) was 0.807.
